# This is part of a sample that, as a whole, favours compounds with a hit. Of some 83,000 tested, about 20% had one in any assay.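 Treatment: one concentration, 48 hours, 96-well format. Scoring: percent growth, with anything below 10 considered active.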 Values without a mark were called inactive. Calls of active or inactive are those of the source.
# Tests used:
# Assay in all cases: NCI-60 one-dose screen, 48 h (100 = growth as untreated, 0 = no growth, -100 = all killed)
# Conditions in all cases: 10 µM unless noted
# NCI-H23 lung = tested on: NCI-H23 lung
# NCI-H226 lung = tested on: NCI-H226 lung
# NCI-H322M lung = tested on: NCI-H322M lung
# HOP-62 NSCLC = tested on: HOP-62 NSCLC
# NCI-H460 lung = tested on: NCI-H460 lung
# NCI-H522 lung = tested on: NCI-H522 lung
# A549/ATCC NSCLC = tested on: A549/ATCC NSCLC
# 786-0 renal = tested on: 786-0 renal
# COLO 205 colon = tested on: COLO 205 colon
# DU-145 prostate = tested on: DU-145 prostate
# K-562 leukemia = tested on: K-562 leukemia
# MALME-3M melanoma = tested on: MALME-3M melanoma
# MDA-MB-231 breast = tested on: MDA-MB-231 breast
# SF-268 CNS = tested on: SF-268 CNS
# SF-295 CNS = tested on: SF-295 CNS
# SF-539 CNS = tested on: SF-539 CNS
# UACC-257 melanoma = tested on: UACC-257 melanoma
# M14 melanoma = tested on: M14 melanoma
# HCT-15 colon = tested on: HCT-15 colon
# RXF 393 renal = tested on: RXF 393 renal
Structure (SMILES),growth (NCI-H23 lung),growth (NCI-H226 lung),growth (NCI-H322M lung),growth (HOP-62 NSCLC),growth (NCI-H460 lung),growth (NCI-H522 lung),growth (A549/ATCC NSCLC),growth (786-0 renal),growth (COLO 205 colon),growth (DU-145 prostate),growth (K-562 leukemia),growth (MALME-3M melanoma),growth (MDA-MB-231 breast),growth (SF-268 CNS),growth (SF-295 CNS),growth (SF-539 CNS),growth (UACC-257 melanoma),growth (M14 melanoma),growth (HCT-15 colon),growth (RXF 393 renal)
CCOC(=O)c1c(C)c(C(=O)OCC)n(C)c1C,121%,66.6%,85.4%,74.4%,117%,102%,91.7%,92.5%,141%,99%,103%,112%,85.6%,93.9%,87.1%,101%,134%,112%,102%,–
COc1cccc(/C=C2\COc3ccc(O)c(O)c3C2=O)c1OC,60.5%,62.8%,32.7%,19%,3.8% (active),-33.3% (active),32.5%,-6.52% (active),72.7%,2.64% (active),-5.62% (active),-75.9% (active),-34.4% (active),17.4%,83.2%,-73% (active),26.8%,–,-10.7% (active),–
O=C(Nc1cccc(C(F)(F)F)c1)Nc1ccc(OCc2nnc(-c3ccc(Cl)cc3)o2)c(F)c1,68%,94.9%,86.5%,50.8%,63.9%,64%,50%,84.2%,66.5%,88.1%,61%,55.7%,58.8%,83.3%,–,82.2%,62.8%,73.5%,42.9%,58.2%
Nc1ccc2c(c1)/C(=N/O)c1cc([N+](=O)[O-])ccc1-2,71.5%,76.3%,42%,91.7%,27.3%,55.1%,49.2%,63.1%,104%,46.4%,22.9%,57.9%,91.7%,62.6%,–,60.1%,81%,49.4%,61.2%,85%
Cc1cc2c(cc1C)Nc1sc(NC(=O)CN3CCN(C)CC3)nc1C(=O)N2,102%,105%,105%,94.5%,101%,86.3%,100%,98.9%,112%,108%,81.7%,109%,114%,103%,109%,107%,109%,103%,101%,–
O=c1ccn(C2CCCO2)c(=O)[nH]1 (stereo unspecified),119%,114%,117%,107%,106%,98.5%,95.3%,109%,118%,109%,105%,116%,107%,104%,–,91.6%,90.9%,107%,105%,111%
CCc1ccc(CCN2C(=O)c3ccccc3C2=O)nc1,112%,100%,108%,102%,103%,118%,106%,106%,118%,118%,95.8%,102%,98.5%,103%,104%,91.6%,95.6%,110%,113%,–
COc1cc(/C=C/C(=O)c2ccc(F)cc2)ccc1OCCCCCOc1cc2c(cc1OC)C(=O)N1CCCC1C=N2 (stereo unspecified),-32.6% (active),-49.7% (active),-2.96% (active),-34.8% (active),3.88% (active),-59.9% (active),4.95% (active),-43.3% (active),-72% (active),-13.1% (active),-6.46% (active),-77.6% (active),-33% (active),-29.9% (active),72.2%,-67.1% (active),8.38% (active),-70% (active),–,–
O=C1CC(=O)N(c2ccccc2)O1,108%,91.2%,108%,92.3%,111%,95.6%,107%,105%,92.3%,105%,111%,–,87.6%,109%,101%,93.6%,106%,99.9%,102%,109%
Clc1ccc(-c2nc(-c3cccs3)no2)c(Cl)c1,92.6%,88.7%,120%,84.9%,92.1%,91.4%,91.4%,97.4%,106%,99.3%,96.1%,103%,–,99.2%,107%,108%,76.2%,100%,–,107%
C=CCOc1ccc2c(c1)CC[C@@H]1[C@@H]2CC[C@@]2(C)[C@H]1CC[C@]2(C)O,92.8%,104%,81.2%,109%,46.3%,60.3%,80.3%,93.8%,75.6%,121%,4.02% (active),–,64.7%,85.7%,94.8%,76.5%,53.9%,88.7%,65.2%,106%
Cc1c(C(N)=O)sc2c1c(=O)n(Cc1ccccc1)c1nnc(S(=O)(=O)CC(=O)Nc3ccc(Cl)cc3)n21,43.2%,-4.71% (active),34.8%,-26.9% (active),-20.8% (active),16.9%,28.5%,3.47% (active),47.2%,43.9%,–,30%,20.5%,73.6%,35.1%,–,47.4%,45.2%,–,41.8%
CCOc1cc(C(C)(C)C)ccc1C1=N[C@H](c2ccc(Cl)cc2)[C@H](c2ccc(Cl)cc2)N1C(=O)N1CCN(CC#Cc2cccc3c2CN([C@@H]2CCC(=O)NC2=O)C3=O)CC1,77%,-17.3% (active),9.35% (active),40.7%,24.2%,39.3%,24.8%,43.8%,8.66% (active),57.1%,24.5%,-32.9% (active),-15.5% (active),39.9%,35.1%,70.3%,42.6%,–,2.53% (active),–
CN1C(=O)C(=Cc2cn(Cc3ccccc3)c3ccc(Br)cc23)C(=O)N(C)C1=O,105%,32.3%,93.8%,85.8%,35.1%,94.4%,88.5%,98.2%,89.6%,97.1%,–,113%,105%,96.7%,75.8%,97.5%,99.1%,99.8%,95.4%,57.6%
C[N+]1(CCC[N+]2(C)C[C@@H]3[C@H](C2)[C@@H]2C=C[C@H]3C2)CCOCC1 (stereo partly specified),105%,110%,106%,94.3%,116%,106%,111%,109%,104%,140%,110%,–,104%,115%,113%,100%,112%,108%,91.4%,121%
COC(=O)CC1=C(C)/C(=C/c2[nH]c(-c3ccc[nH]3)cc2OC)N=C1C,6.26% (active),24.6%,18.2%,-10.9% (active),4.72% (active),-74.8% (active),9.1% (active),-2.31% (active),9.09% (active),24.2%,-23.6% (active),–,-14.3% (active),22.7%,-46.6% (active),-4.76% (active),-8.53% (active),7.46% (active),3.06% (active),8.29% (active)
COc1ccc2nc(NC(=O)c3cc(-c4ccc(F)cc4)n4nc(-c5ccccc5)cc4n3)sc2c1,53.6%,84%,82.8%,61.4%,79.2%,95.8%,77.1%,90.8%,76.3%,78.1%,93.5%,–,72.8%,–,61.6%,66.6%,80%,81.9%,90%,118%
